Rows were chosen to be rich in hits. Some 0.97% of all compounds tested hit in one or more screens of this group.
S1P4 antag – S1P4 receptor antagonists, primary screen, cell-based; Sphingosine 1-phosphate receptor 4 (Homo sapiens), O95977; S1P4-expressing cells, antagonist mode, reporter read-out; inhibition, % at 4.98 µM; hit rate 0.26% among 220,000; AID 1510, 2009; in the data active = inhibition above about 29%
S1P3 antagonist – S1P3 receptor antagonists, primary screen, cell-based | Sphingosine 1-phosphate receptor 3 (Homo sapiens), Q99500 | CHO S1P3 NFAT-BLA reporter, FRET fluorescence, antagonist mode | inhibition, % at 4.98 µM | hit rate 0.27% among 170,000 | AID 485, 2006;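 active = inhibition above the plate cutoff, the mean inhibition of test wells on that plate plus 3 SD, cut at about 28% in these data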;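 note: cells challenged with S1P at its EC80 of 0.8 µM; blue over green emission ratio from cleaved BLA substrate after 4 h stimulation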
Target sequence (Q99500 whole entry, looked up): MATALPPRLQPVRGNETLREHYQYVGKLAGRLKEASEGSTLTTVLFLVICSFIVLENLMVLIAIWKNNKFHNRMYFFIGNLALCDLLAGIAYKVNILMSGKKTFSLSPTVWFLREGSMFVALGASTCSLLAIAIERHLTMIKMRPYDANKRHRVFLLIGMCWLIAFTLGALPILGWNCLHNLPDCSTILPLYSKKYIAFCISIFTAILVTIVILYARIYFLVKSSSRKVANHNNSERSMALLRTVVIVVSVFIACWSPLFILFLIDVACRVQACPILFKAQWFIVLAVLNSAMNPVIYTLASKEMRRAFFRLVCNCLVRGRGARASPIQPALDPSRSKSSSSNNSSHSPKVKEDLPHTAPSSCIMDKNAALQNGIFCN
S1P4 ag – S1P4 receptor agonists, primary screen, cell-based. Sphingosine 1-phosphate receptor 4 (Homo sapiens), O95977. S1P4-expressing cell line, agonist reporter assay. activation, % at 4.98 µM. hit rate 0.35% among 220,000. AID 1509, 2009; in the data active = activation above about 11%
AI-2 QS modul – Vibrio harveyi AI-2 quorum sensing modulators, primary screen, JMH597 strain, luminescence/OD600 ratio; Vibrio harveyi JMH597 AI-2 luminescence/OD600 ratio, 9 h; hits give low values; strain lacks LuxN and CqsS sensors; 0 = neutral-control median; activity change, % at 7.5 µM; hit rate 0.4% among 300,000; AID 2094, 2009; in the data active = activity change below about -75%, passing the limit was not always enough;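 note: luminescence divided by OD600 gain over 9 h not by final OD600 alone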
Hsp70 act – Hsp70 transcriptional activators, primary screen, cell-based, HeLa, Hsp70 promoter luciferase, luminescence, 10 µM. activation, % at 10 µM. HeLa Hsp70 promoter luciferase reporter; scaled: vehicle 0, proteasome-inhibitor control 100%. hit rate 0.04% among 200,000;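 active = activation above the mean across all tested compounds plus 3 SD, cutoff set per campaign, cut at about 5.5% in these data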
JMH597 growth rt – Vibrio harveyi growth inhibition, confirmation, counter-screen for AI-2 quorum sensing project, JMH597 strain, OD600 absorbance | AID 2726, 2010 | growth inhibition, % at 7.5 µM | hit rate 1% among 750 | 9 h; lacks LuxN and CqsS sensors | shares compounds with AI-2 QS modul;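 active = every replicate shows growth inhibition above 50%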
BB721 lum counter – luminescence inhibition in constitutive-on V. harveyi, confirmation, counter-screen for LuxS inhibitor project, strain BB721, luminescence readout; shares compounds with AI-2 QS modul; Vibrio harveyi BB721 luminescence, 9 h; inhibition, % at 7.5 µM; hit rate 95% among 750;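 active = inhibition above about 80% in every replicate, not just on average, limit read from the data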
BB721 growth – growth inhibition of V. harveyi BB721, confirmation, cytotoxicity control for AI-2 quorum sensing inhibitors, strain BB721, absorbance OD600; shares compounds with AI-2 QS modul; growth inhibition, % at 7.5 µM; hit rate 3% among 750; AID 2728, 2010; Vibrio harveyi BB721 growth, 9 h;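 active = every replicate shows growth inhibition above 50%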
JMH597 AI-2 mod – Vibrio harveyi AI-2 signaling luminescence modulation – JMH597 strain, confirmation | hit rate 97% among 750 | AID 2736, 2010 | inhibition, % at 7.5 µM | Vibrio harveyi JMH597 AI-2 quorum sensing luminescence, 9 h; luxN and CqsS knockout, AI-2 only | shares compounds with AI-2 QS modul;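 active = every replicate shows more than 75% inhibition of signal versus neutral control wells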
Of the large screens only hits and unclear results are named; the others gave an inactive call (follow-up assays come after a bar, where shown).

CC1(c2ccc(OC(F)F)cc2)NC(=O)N(CC(=O)Nc2ccc(S(N)(=O)=O)cc2)C1=O (stereo not drawn)	none
O=C(Nc1ccc(Cl)cc1)Nn1cnnc1	none (no result: S1P4 antag, S1P3 antagonist, S1P4 ag, Hsp70 act)
Cc1ccc(CCC(=O)Nc2ccc(Cl)cc2)o1	AI-2 QS modul -87 (no result: S1P4 antag, S1P3 antagonist, S1P4 ag, Hsp70 act) | JMH597 growth rt inactive | BB721 lum counter 91 | BB721 growth inactive | JMH597 AI-2 mod 93
Nn1c(SCc2ccc(Br)cc2)nnc1-c1cccnc1	AI-2 QS modul -86 (no result: Hsp70 act) | JMH597 growth rt inactive | BB721 lum counter 95 | BB721 growth inactive | JMH597 AI-2 mod 96
CC(=O)c1ccc(NC(=O)CSc2nc(N)c3cc4c(nc3n2)CCCC4)cc1	none
CCOCCCNS(=O)(=O)c1ccc(NC(=O)CN2C(=O)c3ccccc3C2=O)cc1	AI-2 QS modul inconclusive
COc1ccccc1Nc1ncnc2c1c(C)c(C)n2CCO	none (no result: S1P4 antag, S1P3 antagonist, S1P4 ag, Hsp70 act)
Cc1ccc(S(=O)(=O)Oc2ccccc2/C=N/NC(N)=S)cc1	none (no result: S1P3 antagonist)
CSc1cccc(CN2CCC(Oc3ccc(C(=O)N4CCCCC4)cc3)CC2)c1	none (no result: S1P4 antag, S1P3 antagonist, S1P4 ag, Hsp70 act)
CCCc1cc(=O)[nH]c2nnc(SCC(=O)NCc3ccc4c(c3)OCO4)n12	none (no result: S1P4 antag, S1P3 antagonist, S1P4 ag, Hsp70 act)
CCc1ccc(CCC(=O)Nc2ccc(Br)cc2)o1	AI-2 QS modul -91 (no result: S1P4 antag, S1P3 antagonist, S1P4 ag, Hsp70 act) | JMH597 growth rt inactive | BB721 lum counter 95 | BB721 growth inactive | JMH597 AI-2 mod 97
O=C(CN1C(=O)NC2(CCOc3ccccc32)C1=O)Nc1cccc(Cl)c1 (stereo not drawn)	AI-2 QS modul -93.0 | JMH597 growth rt inactive | BB721 lum counter 96.3 | BB721 growth inactive | JMH597 AI-2 mod 97.7
COc1ccc(C2(c3ccc(OC)cc3)NC(=O)N(CC(=O)Nc3ccc(N4CCOCC4)cc3)C2=O)cc1	none (no result: S1P4 antag, S1P3 antagonist, S1P4 ag, Hsp70 act)
C=CCNC(=O)c1cc2c(=O)n3ccccc3nc2s1	none (no result: S1P4 antag, S1P3 antagonist, S1P4 ag, Hsp70 act)
COc1ccc(/C=N/Nc2ccc(C(=O)O)cc2)c(OC)c1OC	AI-2 QS modul -92 (no result: S1P4 antag, S1P3 antagonist, S1P4 ag, Hsp70 act) | JMH597 growth rt inactive | BB721 lum counter 95 | BB721 growth inactive | JMH597 AI-2 mod 96
Cc1ccc(NC(=O)CN2C(=O)NC(C)(c3ccc(Cl)cc3)C2=O)cc1 (stereo not drawn)	AI-2 QS modul -88 (no result: S1P4 antag, S1P3 antagonist, S1P4 ag, Hsp70 act) | JMH597 growth rt inactive | BB721 lum counter 89 | BB721 growth inactive | JMH597 AI-2 mod 94
CCCSc1nsc(NC(=O)c2cccnc2OCC)n1	AI-2 QS modul -95 | JMH597 growth rt inactive | BB721 lum counter 100 | BB721 growth inactive | JMH597 AI-2 mod 100
CN(C)S(=O)(=O)c1ccc(NC(=O)CN2CCC(Cc3ccccc3)CC2)cc1	AI-2 QS modul -91 | JMH597 growth rt inactive | BB721 lum counter 94 | BB721 growth inactive | JMH597 AI-2 mod 96
NC1=NC(c2cccc(Cl)c2)N(CCc2ccc(F)cc2)C(N)=N1 (stereo not drawn)	none (no result: S1P4 antag, S1P3 antagonist, S1P4 ag, Hsp70 act)
CCC1(c2ccccc2)NC(=O)N(CC(=O)Nc2ccc3c(c2)OCO3)C1=O (stereo not drawn)	AI-2 QS modul -93.0 | JMH597 growth rt inactive | BB721 lum counter 95.5 | BB721 growth inactive | JMH597 AI-2 mod 97.1
Cc1cccc(NC(=O)CN2C(=O)NC(C)(c3ccc4c(c3)OCO4)C2=O)c1 (stereo not drawn)	AI-2 QS modul -87.0 (no result: S1P3 antagonist) | JMH597 growth rt inactive | BB721 lum counter 88.4 | BB721 growth inactive | JMH597 AI-2 mod 91.9
Cc1ccc(NC(=O)C2CCN(C(=O)c3ccccc3C)CC2)nc1	none (no result: S1P4 antag, S1P3 antagonist, S1P4 ag, Hsp70 act)
